# Compound activity deposited in PubChem by National Center for Advancing Translational Sciences (NCATS).
# KDM5B inhibitor = KDM5B demethylase inhibition. Potency, µM (series often up to 57.7 µM), actives largely listed as inhibitors. 220,000 tested, 2.6% active. AID 1347165. Q9UGL1. KDM5B demethylase, FDH-coupled NADH fluorescence (FDH is formaldehyde dehydrogenase); active = well fitted inhibition curve with a large enough effect; note: 0% is about no effect; nearly all actives have a fitted effect of over 70% in size
#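 Coupled FDH/NAD⁺ fluorescence readout. KDM5BΔAP 200 nM final; compound titration, 10 min RT preincubation; substrate mix 12.5 µM H3K4me3, 25 µM 2-OG, 50 µM Fe(II), 100 µM ascorbate, 0.25 mM NAD⁺, 0.25 U/mL FDH; ΔRFU over 30 min.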
# The depositor's hits bear a star; i = inactive; ! = a repeat was not active. The entries come from a sample that favours hits as a whole. Potency is the fitted concentration of half-maximal effect.
SMILES,KDM5B inhibitor
S=c1nc(-c2ccccc2)[nH]c2ccc(Br)cc12,i
CC(C)=CC(=O)NCCc1ccsc1,i
CC(C)NC(=O)c1cc(-c2ccc(Cl)c(Cl)c2)on1,i
CCCNC(=O)NNC(=O)C(C)Oc1cccc(C(F)(F)F)c1 (stereo not drawn),i
CC(C)NC(=S)N/N=C/C1CC=CCC1 (stereo not drawn),i
CC(C)c1ccccc1NC(=O)c1csc2c1CCCC2,i
CC(=O)c1cccc(NC(=O)CSc2nnc3n(CC(C)C)c(=O)c4cc(F)ccc4n23)c1,i
CN(C)c1ccc(C(=O)NC2CCN(c3cc(-c4ccccc4)[nH]n3)C2)cc1 (stereo not drawn),14.1µM*
CCCNC(=O)N(C1CCOCC1)C1CCN(C(=O)c2ccc(F)cc2)CC1,i
NC1CCN(Cc2ccc(C(=O)NCc3ccc(S(N)(=O)=O)cc3)c(=O)[nH]2)C1 (stereo not drawn),22.4µM*
Cc1cc(C(=O)NCc2ccccc2F)c2ccccc2n1,i
O=C1NC2(CCN(Cc3ccccc3)CC2)COc2ccccc21,i
Cn1cccc1C(=O)N1CCCC(n2cc(-c3nc(-c4ccccc4)no3)nn2)C1 (stereo not drawn),i
Cc1ccc2nc3sc(C(=O)N4CCN(c5cccc(C(F)(F)F)c5)CC4)cc3cc2c1,i
COc1ccc(OCC(=O)NC2CCCN(c3ncccn3)C2)cc1 (stereo not drawn),i
COc1cc(OC)c(CNC(=O)c2c(C)noc2-c2ccc(OC(F)(F)F)cc2)c(OC)c1,i
Cc1ccccc1-c1noc(-c2ccccc2Br)n1,i
COc1ccc(NC(=O)c2cccc3c2CCN3C(=O)Nc2ccc(F)cc2)cc1,i
CC(=O)c1ccc(NC(=O)c2cc3c(n2C)CCN(Cc2ccccc2)C3)cc1,i
COc1cc(OC)cc(C(=O)NC2CCN(c3cc(-c4cccs4)[nH]n3)C2)c1 (stereo not drawn),3.55µM*
COc1ccccc1C(=O)NC1CCN(C(=O)c2cc3c(=O)[nH]c(C)cn3n2)CC1,i
O=C(CN1C(=O)c2cccnc2Oc2ccc(Cl)cc21)N1CCN(C2CCCCC2)CC1,i
O=C(CCn1ccn2nc3c(c2c1=O)CCCC3)Nc1cccc(F)c1,i
Cc1ccc(NC(=O)N2CCN(c3nnnn3-c3cccc(C(F)(F)F)c3)CC2)cc1F,i
CC(C)CCNC(=O)C1CCNCC1,i
SMILES,KDM5B inhibitor
O=C(c1ccco1)N1CCN(c2nc3ccc(Cl)cc3s2)CC1,i
CC(C)CC(=O)N[C@H](C)c1c(-c2ccc(Cl)cc2)noc1C(=O)O,i
O=C([C@@H]1C[C@H](F)CN1C(=O)NCc1cccc(F)c1)N1CCCCC1,i
COc1ccc(-c2ccc3nnc(CNC(=O)c4cc(F)ccc4F)n3n2)cc1,28.2µM*
COc1ccc(-c2csc(C3CCSC(C)(C)C3)n2)cc1 (stereo not drawn),i
COc1ccc(C(=O)N2CCc3onc(-c4ccc(C(F)(F)F)cc4)c3C2)o1,10µM*
O=[N+]([O-])c1ccccc1S(=O)(=O)Nc1ccc(Nc2ccccc2)cc1,i
CC(=O)N1CCC(Nc2nc(-c3cccnc3)nc3ccccc23)CC1,i
COCC(=O)N[C@@H]1CN(Cc2ccccc2)C[C@H]1CN(C)C,i
Cc1noc(C)c1[S+](=O)([O-])N1CCC2(C1)N=C(c1cccnc1)C(=O)N2 (stereo not drawn),i
CN(C)CC1(O)CCC2(CCN(C(=O)CCc3ccccc3)CC2)CC1,i
COCCNC(=O)c1ccc2c(c1)N(C)C(CC(=O)N(C)C(C)C)CO2 (stereo not drawn),28.2µM*
C[C@@H](NC(=O)C1CC1)c1onc(-c2ccc(F)cc2)c1C(=O)O,i
Cc1cc(CNC(=O)c2cc(-c3ccccc3C)cc3c2OCCN3C)no1,35.5µM*
CC(Sc1ccc2c(c1)OCCCO2)C(=O)Nc1ccccc1-c1ccccc1 (stereo not drawn),i
CN1C(=O)c2cccn2CC1CNC(=O)c1nccn1C (stereo not drawn),i
O=C(NCc1cccnc1)[C@@H]1C[C@@H](O)CN1C1CCN(C(=O)c2ccccc2F)CC1,i
COc1ccc(-c2cnc3[nH]cc(CC(=O)N4CCNC(=O)C4)c3c2)cc1,35.5µM*
O=C1CC(c2cccc(F)c2F)c2c(n3c(nc4ccccc43)[nH]c2=O)N1 (stereo not drawn),i
COc1ccccc1OC(C)C(=O)Nc1ccccc1C(=O)NCC1CCCO1 (stereo not drawn),i
O=C(Nc1cccc(S(=O)(=O)N2CCCC2)c1)c1ccccc1Oc1ccccc1,i
CCNC(=O)N1CCCCCC1CN1CCc2ccccc2C1 (stereo not drawn),i
O=C1c2cc(N3CCOCC3)nc(-c3cccc(F)c3)c2CN1Cc1ccccc1,31.6µM*
O=C(NCc1ccccc1OC(F)(F)F)C1CCN(S(=O)(=O)/C=C/c2ccccc2)CC1,i
COc1ccc(NC(=O)N2CCc3nc4cc(-c5ccccc5)[nH]n4c(=O)c3C2)c(C)c1,10µM*
SMILES,KDM5B inhibitor
COCC(=O)N(C1CCOCC1)C1CCN(C(=O)c2ccc(F)cc2)CC1,i
CNC(=S)Nc1ccc(N2CCN(c3ccc(C(F)(F)F)cn3)CC2)nc1,i
COc1cccc(N2Cc3nc(=O)n(CC(=O)NCc4ccccc4)n3C2=O)c1,i
OC[C@@H]1CN(Cc2ccccc2OC(F)(F)F)C[C@H]1c1ccncc1,i
CC(C)CCN1CCc2nc(N3CCc4ccccc4C3)[nH]c(=O)c2CC1,i
O=C(Nc1cc(F)cc(F)c1)c1n[nH]c(=O)c2ccccc12,i
O=c1ncn(CC2CC2)c2ccc(-c3ccc(Cl)cc3)nc12,39.8µM*
COc1ccc(C(=O)N[C@@H]2CN(c3ccccn3)C[C@H]2CN(C)C)c(OC)c1,28.2µM*
COC(=O)C(C)(C)NC(=O)c1ccc2c(c1)NC(=O)CS2,i
CN(CC(=O)Nc1ccc2c(c1)OC1(CCCC1)O2)S(=O)(=O)c1cccs1,i
Cc1cc(C)nc(CNC(=O)[C@H]2CCC[C@@H](O)C2)n1,i
O=C(NCC1CCCO1)Nc1c(NC2CCCC2)c2ccccc2oc1=O (stereo not drawn),i
O=C(Cn1nc2n(c1=O)CCCCC2)Nc1ccc(Br)cc1,i
O=C(CCc1ccccc1)N1CCC2(CC1)NC(=O)N(c1ccccc1)N2,i
Fc1ccccc1CNC(=S)NC1CC2CCC1C2 (stereo not drawn),i
O=C1NC2(CCCN(Cc3ccccc3C(F)(F)F)C2)COc2ccccc21 (stereo not drawn),35.5µM*
Clc1ccccc1C1(c2ccnc(CC3CC3)n2)CCNCC1,i
O=C(/C=C/C=C/c1ccc([N+](=O)[O-])cc1)c1ccccc1,i
CCc1ccc(C(=O)N2CCn3nc(C(O)c4ccccc4)cc3C2)s1 (stereo not drawn),i
Fc1ccc2nc(CO[C@H]3CN(Cc4ccccn4)C[C@H]3F)[nH]c2c1,i
C=CCNC(=O)C(NC(C)=O)C1CCCC1 (stereo not drawn),i
Cc1cc2c(-c3ccccc3C)nc(-c3c(C)noc3C)cc2[nH]1,31.6µM*
Cc1cc(C(=O)N2CCCCC2)c2c(C3CCCNC3)noc2n1 (stereo not drawn),i
O=C(O)CCCC(=O)N[C@H]1CO[C@H]2[C@@H]1OC[C@@H]2Nc1nccc(-c2cccc(F)c2)n1,35.5µM*
CCOc1c(Br)cc(C(=O)Nc2ncccc2C)cc1OC,i
SMILES,KDM5B inhibitor
NCC(=O)Nc1ccccn1,i
CCCCN1C(=O)C(NC(=O)c2ccc(C(C)(C)C)cc2)(C(F)(F)F)C(C(C)=O)=C1C (stereo not drawn),i
O=C(N[C@H]1CC[C@H](Nc2nccc(-c3cccnc3)n2)C1)c1ccc(O)cc1,20µM*
C#CCNC(=O)c1nc(-c2ccc(Cl)cc2)c2ccccn12,31.6µM*
CC(=O)N(Cc1ccccc1)Cc1cc2cccc(C)c2[nH]c1=O,i
COc1ccccc1CNC(=O)c1cc2c(N3CCSCC3)nc(C)cn2n1,7.08µM*
